Laboratory results reported in PubChem BioAssay.
Unmarked numbers belong to inactive results. Calls of active or inactive are those of the source.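 How the source made its calls, unless noted: active means mean inhibition above 46.68%, the untreated control wells mean plus 3 SD; inactive means the rest.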

Key:
[1] = biological target: Nuclear receptor coactivator 1 (Homo sapiens) (UniProt Q15788); assay: NCOA1 GAL4-fusion reporter inhibition – cell-based, luminescence, quadruplicate, confirmation (AID 588820); details: HEK293 GAL4-SRC1 luciferase reporter, at 3.6 µM, hits give high values;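 further: 0% = DMSO wells and 100% = gossypol 36 µM treated wells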
[2] = repression of VP16-driven luciferase reporter – cell-based, luminescence, high throughput, counter-screen for SRC1 inhibitor project (AID 588824; in the data active means inhibition above about 25%); details: cell-based VP16 transactivation luciferase luminescence; at 3.6 µM; hits give high values

Sequence of Nuclear receptor coactivator 1 (Homo sapiens) (Q15788 whole entry, looked up, the tested form may be a part): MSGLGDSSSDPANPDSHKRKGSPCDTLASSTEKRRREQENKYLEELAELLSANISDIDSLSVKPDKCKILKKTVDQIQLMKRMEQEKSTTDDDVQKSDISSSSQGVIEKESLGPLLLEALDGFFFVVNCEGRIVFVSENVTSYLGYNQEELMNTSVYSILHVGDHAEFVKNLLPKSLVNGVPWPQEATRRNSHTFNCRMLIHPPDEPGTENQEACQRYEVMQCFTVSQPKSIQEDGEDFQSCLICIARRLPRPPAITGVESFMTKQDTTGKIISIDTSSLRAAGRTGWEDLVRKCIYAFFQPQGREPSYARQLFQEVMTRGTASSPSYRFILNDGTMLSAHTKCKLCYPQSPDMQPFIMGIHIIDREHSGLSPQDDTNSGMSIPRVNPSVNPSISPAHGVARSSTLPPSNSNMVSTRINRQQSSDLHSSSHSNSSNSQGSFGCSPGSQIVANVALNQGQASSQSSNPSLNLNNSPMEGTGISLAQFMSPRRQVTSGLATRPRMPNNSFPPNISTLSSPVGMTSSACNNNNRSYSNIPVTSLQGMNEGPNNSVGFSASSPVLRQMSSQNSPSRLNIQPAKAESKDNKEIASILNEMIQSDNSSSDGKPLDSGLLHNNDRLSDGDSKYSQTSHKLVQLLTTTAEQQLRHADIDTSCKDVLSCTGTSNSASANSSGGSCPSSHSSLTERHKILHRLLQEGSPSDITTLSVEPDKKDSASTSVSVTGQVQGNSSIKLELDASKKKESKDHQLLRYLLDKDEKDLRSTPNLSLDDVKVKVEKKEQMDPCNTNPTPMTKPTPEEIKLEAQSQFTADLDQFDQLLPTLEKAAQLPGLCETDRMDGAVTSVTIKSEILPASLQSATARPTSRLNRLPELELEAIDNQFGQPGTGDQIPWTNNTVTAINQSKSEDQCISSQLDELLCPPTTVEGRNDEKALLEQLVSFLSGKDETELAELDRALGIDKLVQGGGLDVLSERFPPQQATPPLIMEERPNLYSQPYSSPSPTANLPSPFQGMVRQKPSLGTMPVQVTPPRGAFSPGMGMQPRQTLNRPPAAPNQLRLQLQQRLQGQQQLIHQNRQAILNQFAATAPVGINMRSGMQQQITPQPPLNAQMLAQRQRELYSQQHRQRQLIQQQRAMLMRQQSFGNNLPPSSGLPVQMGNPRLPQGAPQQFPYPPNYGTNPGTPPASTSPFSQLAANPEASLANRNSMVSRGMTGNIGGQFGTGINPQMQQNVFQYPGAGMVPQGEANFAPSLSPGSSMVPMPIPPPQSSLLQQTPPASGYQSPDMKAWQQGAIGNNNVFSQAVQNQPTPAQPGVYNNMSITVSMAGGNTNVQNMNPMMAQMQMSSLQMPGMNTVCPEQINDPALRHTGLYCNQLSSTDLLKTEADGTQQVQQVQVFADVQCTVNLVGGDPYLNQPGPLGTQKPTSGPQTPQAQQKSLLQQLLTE

Compound | inhibition [1] [%] | inhibition [2]
Cc1ccnc(SC2CC(=O)N(c3ccc(C(C)C)cc3)C2=O)n1 (centres undefined) | 7.69 | -8.25%
O=C1c2cccc(OCc3ccc(F)cc3)c2CCN1Cc1ccc(F)cc1 | 21.3 | 33.4% (active)
Cc1ccc(S(=O)(=O)N(C)c2ccc(C(=O)N3CCN(Cc4ccc5c(c4)OCO5)CC3)cc2)cc1 | 9.2 | 30% (active)
O=C(NCc1ccccc1)c1cc(S(=O)(=O)N2CCCCC2)ccc1N1CCOCC1 | -1.88 | 11.3%
CCOC(=O)C1=C(COC(=O)/C=C/c2ccc(OC)c(OC)c2)NC(=O)NC1C (centres undefined) | -16.4 | -2.04%
CCN(CC(=O)Nc1ccc(NC(C)=O)cc1)C(=O)Cc1ccc(S(=O)(=O)N2CCOCC2)s1 | 6.3 | 8.19%
COc1ccccc1C1NC(=O)NC(C)=C1C(=O)OC1CCCC(C)C1 (centres undefined) | 6.58 | -1.62%
COc1cc(NC(=O)c2cccc3c(-c4cnn(C)c4)coc23)cc(OC)c1OC | -26.3 | -0.35%
COc1ccc(N2CCN(C(=O)c3oc4ccccc4c3NC(=O)CCc3cc(OC)no3)CC2)cc1 | 1.78 | -3.04%
Cc1cc(C)nc(/N=C(\N)Nc2ccc(CC(=O)OC(C)C)cc2)n1 | -11.9 | 16.6%
CCN(CC)c1ccc(NC(=O)CSc2n[nH]c(-c3ccco3)n2)cc1 | -8.8 | -1.86%
CNC(=O)CCCN1C(=O)c2ccccc2Sc2ncccc21 | -2.17 | -3.21%
CCNC(=O)C1(C)CCCN(Cc2ccc3ccccc3c2Br)C1 (centres undefined) | 11 | 13.3%
Cn1ncc(Cl)c1C(=O)NCc1cc(C(C)(C)C)n[nH]1 | -8.52 | -4.25%
O=C1NC(=S)N/C1=C/c1ccc2c(c1)OCO2 | 10.2 | 16.3%
c1ccc(-c2cn(-c3ccccc3)c3ncnc(N4CCCCC4)c23)cc1 | 1.38 | 9.49%

Compound | inhibition [1] [%] | inhibition [2]
CN1CCN(c2ccc(CNS(=O)(=O)c3ccc(F)cc3Cl)cc2)CC1 | -2.89 | -5.39%
COC(=O)C(C)Sc1nc(NCc2ccccc2)nc(N(C)C)n1 (centres undefined) | -11.2 | -11.6%
COCCn1c(SCC(=O)Nc2cccc(NC(C)=O)c2)nc2c([nH]c3ccccc32)c1=O | -31.7 | -16.2%
COc1cccc2c1OC1(C)CC2NC(=O)N1c1cccc(C(=O)Nc2ccc3c(c2)OCCO3)c1 (centres undefined) | -28.6 | -19.2%
O=C(Nc1ccccc1)N1CCCN(c2ccc(C(F)(F)F)cn2)CC1 | -0.62 | -2.54%
C=C1CCC[C@]2(C)C[C@H]3OC(=O)C(CN4CC(C)OC(C)C4)[C@H]3C[C@@H]12 (some centres undefined) | -0.94 | 2.96%
O=C(c1ccccc1)N1CCN(Cc2ccc3c(c2)OCO3)CC1 | 0.9 | 3.86%
CC1=C(C(=O)Nc2ccccc2C(=O)NCc2ccccc2)SCCO1 | -7.53 | -4.09%
COc1ccc2c(c1)-c1c(ssc1=S)C(C)(C)N2C(=O)CSC1=NCCS1 | 24.9 | 12.4%
CCC(CC)C(=O)N(C)c1c(C)nc2c(OCc3ccc(OC(F)F)cc3)cccn12 | -18.2 | 5.06%
O=C(C[C@H]1C[C@H](C(=O)N2CCOCC2)[C@@]2(CCC3CCCC3)c3[nH]c4ccc(Cl)cc4c3CCN2C1=O)NCCCn1ccnc1 | -4.01 | 2.48%
Cc1ccc(-c2nc(-c3ccccc3)no2)c(Cl)c1 | -51.6 | -16.6%
COc1ccc2cc3cc(C(=O)NCc4cccs4)oc3nc2c1 | 4.16 | 39.4% (active)
O=C(Nc1nc(-c2ccccn2)cs1)c1cccc(S(=O)(=O)N2CCOCC2)c1 | 25 | 20%
CCN(C(=S)NC(=O)C1CC1)c1ccccc1 | -8.52 | -4.48%
COc1ccc(NC(=O)c2cc3c(s2)CCC(C)C3)cc1S(=O)(=O)N1CCOCC1 (centres undefined) | 9.02 | 25.1%
